Among all 5,500 compounds or so, about 2,000 (36%) were called active. Not shown: some 18% with an inconclusive outcome. Rule as the data show it: active = normalized growth mostly below about 0.91 (no sharp cut-off); inconclusive = no clear call, values can overlap the other calls; inactive = mostly above about 0.92. The list shows a part of the results.
Assay: chemical genetic growth profiling, strain panel (AID 1159580);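 also: tested at 20 µM; growth read once vehicle control cultures reached saturation at 30 °C; 1 = growth at the plate median or of vehicle wells; lower values mean less growth of the strain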
Details: growth OD

Measured: normalized growth

NCCCN
inactive: S. cerevisiae deletion strains, locus YJR066W, strain TOR1, stronger effect = lower value 0.933 | S. cerevisiae deletion strains, locus YKL009W, strain mrt4, stronger effect = lower value 1.02 | S. cerevisiae deletion strains, locus YKL068W, stronger effect = lower value 0.985 | S. cerevisiae deletion strains, locus YKL085W, strain MDH1 (second series), stronger effect = lower value 0.984 | S. cerevisiae deletion strains, locus YKL085W, strain MDH1, stronger effect = lower value 0.984 | S. cerevisiae deletion strains, locus YKL160W, strain elf1, stronger effect = lower value 1.02 | S. cerevisiae deletion strains, locus YKL190W, strain CNB1, stronger effect = lower value 0.999 | S. cerevisiae deletion strains, locus YKR001C, strain vps1, stronger effect = lower value 1.01 | S. cerevisiae deletion strains, locus YKR026C, strain gcn3, stronger effect = lower value 0.986 | S. cerevisiae deletion strains, locus YKR091W, strain srl3, stronger effect = lower value 0.998 | S. cerevisiae deletion strains, locus YLL001W, strain dnm1, stronger effect = lower value 1 | S. cerevisiae deletion strains, locus YLL026W, stronger effect = lower value 0.988 | S. cerevisiae deletion strains, locus YLL041C, strain sdh2, stronger effect = lower value 0.987 | S. cerevisiae deletion strains, locus YLR027C, strain aat2, stronger effect = lower value 1 | S. cerevisiae deletion strains, locus YLR039C, strain RIC1, stronger effect = lower value 1.09 | S. cerevisiae deletion strains, locus YLR058C, strain SHM2, stronger effect = lower value 1 | S. cerevisiae deletion strains, locus YLR102C, strain apc9, stronger effect = lower value 0.988 | S. cerevisiae deletion strains, locus YLR113W, strain HOG1, stronger effect = lower value 1.05 | S. cerevisiae deletion strains, locus YLR221C, strain rsa3, stronger effect = lower value 0.959 | S. cerevisiae deletion strains, locus YLR258W, strain gsy2, stronger effect = lower value 0.992 | S. cerevisiae deletion strains, locus YLR262C, strain YPT6 (second series), stronger effect = lower value 1.02 | S. cerevisiae deletion strains, locus YLR262C, strain YPT6, stronger effect = lower value 1.14 | S. cerevisiae deletion strains, locus YLR268W, strain sec22, stronger effect = lower value 0.979 | S. cerevisiae deletion strains, locus YLR320W, strain mms22, stronger effect = lower value 0.983 | S. cerevisiae deletion strains, locus YLR330W, strain CHS5, stronger effect = lower value 0.993 | S. cerevisiae deletion strains, locus YLR342W, strain FKS1 (second series), stronger effect = lower value 1.02 | S. cerevisiae deletion strains, locus YLR342W, strain FKS1, stronger effect = lower value 0.994 | S. cerevisiae deletion strains, locus YLR357W, strain rsc2, stronger effect = lower value 0.978 | S. cerevisiae deletion strains, locus YLR370C, strain arc18, stronger effect = lower value 0.967 | S. cerevisiae deletion strains, locus YLR371W, strain rom2, stronger effect = lower value 0.961 | S. cerevisiae deletion strains, locus YLR384C, strain iki3, stronger effect = lower value 0.993 | S. cerevisiae deletion strains, locus YLR418C, strain cdc73, stronger effect = lower value 1.03 | S. cerevisiae deletion strains, locus YML016C, strain PPZ1, stronger effect = lower value 0.994 | S. cerevisiae deletion strains, locus YML032C, strain rad52, stronger effect = lower value 1.02 | S. cerevisiae deletion strains, locus YML120C, strain ndi1, stronger effect = lower value 0.992 | S. cerevisiae deletion strains, locus YML124C, strain tub3, stronger effect = lower value 0.99 | S. cerevisiae deletion strains, locus YMR058W, strain fet3, stronger effect = lower value 0.994 | S. cerevisiae deletion strains, locus YMR078C, strain ctf18, stronger effect = lower value 0.972 | S. cerevisiae deletion strains, locus YMR125W, strain sto1, stronger effect = lower value 0.97 | S. cerevisiae deletion strains, locus YMR129W, stronger effect = lower value 0.991 | S. cerevisiae deletion strains, locus YMR205C, strain PFK2, stronger effect = lower value 1.02 | S. cerevisiae deletion strains, locus YMR223W, strain ubp8, stronger effect = lower value 1.01 | S. cerevisiae deletion strains, locus YMR231W, strain pep5, stronger effect = lower value 0.946 | S. cerevisiae deletion strains, locus YMR307W, strain GAS1, stronger effect = lower value 1.1 | S. cerevisiae deletion strains, locus YNL067W, strain RPL9B, stronger effect = lower value 1.01 | S. cerevisiae deletion strains, locus YNL071W, strain lat1, stronger effect = lower value 0.985 | S. cerevisiae deletion strains, locus YNL183C, strain NPR1, stronger effect = lower value 0.969 | S. cerevisiae deletion strains, locus YNL209W, strain ssb2, stronger effect = lower value 0.993 | S. cerevisiae deletion strains, locus YNL233W, strain BNI4, stronger effect = lower value 1.01 | S. cerevisiae deletion strains, locus YNL248C, strain rpa49, stronger effect = lower value 0.993 | S. cerevisiae deletion strains, locus YNL250W, strain rad50, stronger effect = lower value 0.979 | S. cerevisiae deletion strains, locus YNL271C, strain bni1, stronger effect = lower value 0.99 | S. cerevisiae deletion strains, locus YNL298W, strain CLA4, stronger effect = lower value 1.01 | S. cerevisiae deletion strains, locus YNL307C, strain MCK1, stronger effect = lower value 0.985 | S. cerevisiae deletion strains, locus YNL322C, strain KRE1 (second series), stronger effect = lower value 0.962 | S. cerevisiae deletion strains, locus YNL322C, strain KRE1, stronger effect = lower value 0.996 | S. cerevisiae deletion strains, locus YNR049C, strain mso1, stronger effect = lower value 0.988 | S. cerevisiae deletion strains, locus YNR052C, strain pop2, stronger effect = lower value 0.992 | S. cerevisiae deletion strains, locus YOL006C, strain TOP1, stronger effect = lower value 1.08 | S. cerevisiae deletion strains, locus YOL012C, strain htz1 0.761 | S. cerevisiae deletion strains, locus YOL147C, strain pex11, stronger effect = lower value 0.997 | S. cerevisiae deletion strains, locus YOR001W, strain rrp6, stronger effect = lower value 0.951 | S. cerevisiae deletion strains, locus YOR061W, strain CKA2, stronger effect = lower value 0.997 | S. cerevisiae deletion strains, locus YOR069W, strain VPS5, stronger effect = lower value 0.993 | S. cerevisiae deletion strains, locus YOR070C, strain gyp1, stronger effect = lower value 0.999 | S. cerevisiae deletion strains, locus YOR080W, strain dia2, stronger effect = lower value 0.97 | S. cerevisiae deletion strains, locus YOR083W, strain WHI5, stronger effect = lower value 1.02 | S. cerevisiae deletion strains, locus YOR106W, strain vam3, stronger effect = lower value 0.995 | S. cerevisiae deletion strains, locus YOR136W, strain idh2, stronger effect = lower value 0.974 | S. cerevisiae deletion strains, locus YOR144C, strain elg1, stronger effect = lower value 0.993 | S. cerevisiae deletion strains, locus YOR184W, strain ser1, stronger effect = lower value 1.01 | S. cerevisiae deletion strains, locus YOR231W, strain MKK1, stronger effect = lower value 0.987 | S. cerevisiae deletion strains, locus YOR265W, strain rbl2, stronger effect = lower value 0.99 | S. cerevisiae deletion strains, locus YOR270C, strain vph1, stronger effect = lower value 0.974 | S. cerevisiae deletion strains, locus YOR290C, strain snf2, stronger effect = lower value 0.991 | S. cerevisiae deletion strains, locus YOR316C, strain cot1, stronger effect = lower value 0.987 | S. cerevisiae deletion strains, locus YPL051W, strain arl3, stronger effect = lower value 0.984 | S. cerevisiae deletion strains, locus YPL078C, strain atp4, stronger effect = lower value 1 | S. cerevisiae deletion strains, locus YPL106C, strain sse1, stronger effect = lower value 0.996 | S. cerevisiae deletion strains, locus YPL240C, strain hsp82, stronger effect = lower value 0.986 | S. cerevisiae deletion strains, locus YPL241C, strain CIN2, stronger effect = lower value 1 | S. cerevisiae deletion strains, locus YPL256C, strain CLN2, stronger effect = lower value 0.988 | S. cerevisiae deletion strains, locus YPR119W, strain clb2, stronger effect = lower value 0.986 | S. cerevisiae deletion strains, locus YPR141C, strain kar3, stronger effect = lower value 0.985 | S. cerevisiae deletion strains, locus YPR163C, strain tif3, stronger effect = lower value 0.986 | S. cerevisiae deletion strains, locus YPR167C, strain met16, stronger effect = lower value 0.999 | S. cerevisiae deletion strains, strain wtn01, stronger effect = lower value 0.96 | S. cerevisiae strains, strain wild type, stronger effect = lower value 1
